Source: PubChem (National Center for Advancing Translational Sciences (NCATS))
FMDV inh: foot and mouth disease virus antiviral activity; 410,000 compounds, 1.2% hits; FMDV antiviral cell-based qHTS; Potency, µM (series often up to 57.9 µM), most hits filed as inhibitors; calls by dose curve; tested in HEK293T cells; note: read-out not given here; nearly all actives have a fitted effect of over 45% in size
HCV inh: inhibitors of hepatitis C virus infection; 340,000 compounds, 3.4% hits; Huh7.5.1 HCVcc-Cre infection, luciferase reporter, 44 h; Potency, µM (top dose mostly 41.8 µM), hits mostly inhibitors; AID 651820
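After 44 h co-culture of compound, cells and HCVcc-Cre (~0.5 moi), substrate is added for 15 min at room temperature and luciferase measured over 15 sec. Cells were seeded at 1,000/well and pre-cultured 4 h.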
AmpC detergent: blocks E. coli AmpC beta-lactamase in detergent assay; P00811; AmpC hydrolysis of nitrocefin, absorbance 480 nm, 0.01% Triton; Potency, µM (titrated, usually from 114 µM), hits mostly inhibitors; 370,000 compounds, 0.041% hits; note: nearly all actives have a fitted effect of over 25% in size
Target sequence (P00811 whole entry, looked up): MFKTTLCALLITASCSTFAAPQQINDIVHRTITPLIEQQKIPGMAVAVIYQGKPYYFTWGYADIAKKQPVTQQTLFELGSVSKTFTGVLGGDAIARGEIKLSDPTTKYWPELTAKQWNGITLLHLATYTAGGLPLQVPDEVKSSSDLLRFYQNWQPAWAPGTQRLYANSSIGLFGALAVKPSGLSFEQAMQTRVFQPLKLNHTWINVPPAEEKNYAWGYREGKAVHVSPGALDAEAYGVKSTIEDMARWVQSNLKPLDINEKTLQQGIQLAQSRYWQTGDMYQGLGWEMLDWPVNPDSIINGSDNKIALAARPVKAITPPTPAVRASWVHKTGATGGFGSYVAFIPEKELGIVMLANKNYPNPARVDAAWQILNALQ
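AmpC (5.3 nM in the dispensed reagent) in 20 mM phosphate pH 7.0 with 0.01% (detergent screen) or 0.0001% Triton X-100 was preincubated with compounds for 15 min at room temperature. Nitrocefin was then added from an 800 uM solution, and hydrolysis was followed at 480 nm.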
AmpC inh no detg: inhibitors of E. coli AmpC beta-lactamase without detergent; Potency, µM (titrated, usually from 57.1 µM), actives largely listed as inhibitors; P00811; 330,000 compounds, 0.52% hits; AID 485341; AmpC nitrocefin hydrolysis, absorbance 480 nm, 0.0001% Triton; note: nearly all actives have a fitted effect of over 20% in size
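AmpC (5.3 nM in the dispensed reagent) in 20 mM phosphate pH 7.0 with 0.01% (detergent screen) or 0.0001% Triton X-100 was preincubated with compounds for 15 min at room temperature. Nitrocefin was then added from an 800 uM solution, and hydrolysis was followed at 480 nm.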
HCMV antiviral: human cytomegalovirus inhibition; HFF cells, HCMV-luciferase reporter, 72 h; hits give low values; activity change, negative = inhibition, % at 57.5 µM; 410,000 compounds, 4.5% hits; AID 1259415; in the data active = activity change below about -60%; inconclusive = no clear call, values can overlap the other calls; inactive = above about -39%
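Inhibition of viral replication was scored as loss of reporter luminescence in HFFs infected with HCMV-luciferase (MOI 1 PFU/cell) for 72 h; compounds tested at 2 doses, normalized to buffer and Salinomycin controls.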
HCV inh confirm: confirmation of hepatitis C virus inhibitors; shares compounds with HCV inh; HCVcc-Cre infectious virus cell assay, luciferase, inhibition; Potency, µM (highest dose often 41.8 µM), actives largely listed as inhibitors; 640 compounds, 78% hits; AID 720575; note: nearly all actives have a fitted effect of over 80% in size
HCV host tox: host cell cytotoxicity counter-screen for HCV inhibitors | HCV host cell line cytotoxicity counterscreen | AID 720576 | Potency, µM (series often up to 41.8 µM), usual class: inhibitors | shares compounds with HCV inh | 640 compounds, 22% hits;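 note: 44 h compound exposure; nearly all actives have a fitted effect of over 55% in size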
Large screens that a line does not name were inactive (follow-up assays come after a bar, where shown). This is a sample that favours compounds with a hit; in the whole collection about 7.3% have one here. Unless noted, calls come from the whole dose curve; as a rule, active = well fitted curve in the direction sought with a large enough effect; inconclusive = small, poorly fitted or top-dose-only effect, or another doubt; inactive = no such curve, though single readings can be large; an effect the other way counts as inactive or inconclusive.

O=C(c1cccc(S(=O)(=O)NCc2ccccc2)c1)N1CCN(c2ccccc2)CC1	HCV inh inconclusive (no result: AmpC detergent)
COc1ccc(OC)c(-c2ccnc(-n3ncc(C(=O)N4CCN(CCO)CC4)c3C3CC3)n2)c1	none (no result: HCV inh, AmpC detergent, AmpC inh no detg, HCMV antiviral)
COc1cc(NC(=O)c2ccc(COc3ccccc3Br)o2)cc(OC)c1OC	HCV inh 5µM | HCV inh confirm 11µM | HCV host tox inactive
CC(OC(=O)CC1CCCCC1)C(=O)Nc1ccc(S(N)(=O)=O)cc1 (stereo not given)	none
COc1ccc(C(=O)Nc2ccc(Nc3ccccc3)cc2)cc1Br	FMDV inh inconclusive, HCV inh 8.9µM (no result: AmpC detergent, AmpC inh no detg)
O=C(O)CN1C2=NCCCN2c2ccccc21	none
Oc1ccc(-c2csc(-c3cccnc3)n2)cc1O	none
COc1ccc(/C=N\NC(=O)c2ccccc2F)cc1COc1ccc(F)cc1	none
O=C(Cn1c2[n+](c3ccc(C(F)(F)F)cc31)CCCCC2)Nc1ccccc1	HCV inh inconclusive
Nc1nc2c(ncn2[C@@H]2O[C@H](CNCc3ccc(Oc4cc(-n5cccn5)ncn4)cc3)[C@@H](O)[C@H]2O)c(=O)[nH]1	none (no result: HCV inh, AmpC detergent, AmpC inh no detg)
COc1ccc(N2CCN(c3c4c(nc5nncn35)CCC4)CC2)cc1	FMDV inh inconclusive, HCMV antiviral -70 (no result: HCV inh, AmpC inh no detg)
COC(=O)c1ccccc1NC(=O)N1CCN(c2ccc(F)cc2)CC1	HCMV antiviral -62.5
COC(=O)c1ccc2c(=O)n(CCCCCC(=O)N3CCN(c4ccccc4)CC3)c(=O)[nH]c2c1	FMDV inh 11µM, HCV inh 10µM
COc1ccc(C2=Nn3c(nnc3-c3ccccc3Cl)SC2)cc1OCC1CC1	HCMV antiviral -66 (no result: HCV inh, AmpC detergent)
O=C(Nc1cccc(-c2csc(Nc3ccc(Cl)cc3)n2)c1)c1cccc(C(F)(F)F)c1	FMDV inh inconclusive, HCV inh 3.16µM
O=C(Nc1nc(-c2ccc(Br)cc2)cs1)c1cccnc1	HCMV antiviral -63.6
COc1ccc(NC(=O)C2CCCCN2N)cc1OCC(C)C (stereo not given)	HCV inh inconclusive (no result: FMDV inh) | HCV inh confirm inconclusive | HCV host tox inactive
CN1CCC(N(C)S(=O)(=O)c2ccc(NC(=O)COc3cccc(Cl)c3)cc2)CC1	HCV inh inconclusive, AmpC detergent inconclusive
O=C(COc1ccccc1)N1c2ccccc2Sc2ccccc21	HCV inh inconclusive
CCCC1(CCC)C(=O)NC(=Nc2ccccc2)NC1=O	none (no result: FMDV inh)
Cc1ccc(NS(=O)(=O)c2cccc(C(=O)N/N=C/c3c(C)nn(-c4ccccc4)c3N3CCCC3)c2)c(C)c1	HCV inh 13µM
Cc1cnc(C=NNC(N)=S)c2cccc(N)c12	HCV inh inconclusive (no result: AmpC detergent, AmpC inh no detg) | HCV inh confirm inconclusive | HCV host tox inactive
CCOc1cc(/C=C2/SC(=S)NC2=O)ccc1OC(=O)c1ccco1	HCV inh 3.5µM | HCV inh confirm inactive | HCV host tox inactive
CCC(=O)NC(=S)Nc1ccc(S(=O)(=O)NC(C)C)cc1	AmpC detergent inconclusive, HCMV antiviral -110
Nc1cc(C(=O)O)ccc1N1CCCCCC1	HCV inh 5.6µM, AmpC detergent inconclusive (no result: FMDV inh)
O=S(=O)(NCc1ccc(C(F)(F)F)cc1)c1ccc(-n2cnnn2)cc1	none
COc1cc(NC(=O)c2ccc3c(c2)OCO3)ccc1NC(=O)c1ccco1	HCV inh inconclusive | HCV inh confirm inconclusive | HCV host tox inactive
Clc1ccc(-c2csc(=Nc3cccnc3)n2CCCn2ccnc2)cc1Cl	FMDV inh 32µM, HCV inh 11µM, HCMV antiviral -94
Cc1cccc(NC(=O)c2sc3nc(-c4ccccc4)cn3c2C)n1	HCV inh 13µM, HCMV antiviral inconclusive (no result: FMDV inh)
COC(=O)c1cn(-c2ccccc2)nc1-c1ccc(OC)c(OC)c1	HCV inh 7.9µM | HCV inh confirm 14µM | HCV host tox inactive
CCCC1(c2ccccc2)NC(=O)N(CC(=O)NCc2ccc(OC)cc2)C1=O (stereo not given)	HCMV antiviral inconclusive
Cc1ccc(Nc2nc(-c3ccc(S(=O)(=O)N4CCCC4)cc3)cs2)cc1C	FMDV inh inconclusive, HCV inh 4µM, AmpC inh no detg inconclusive (no result: HCMV antiviral)
CCOCCn1ccc2c(OCC(=O)Nc3ccc(OC)c(OC)c3)cccc2c1=O	FMDV inh 25µM, HCV inh inconclusive, AmpC detergent inconclusive, HCMV antiviral inconclusive
CC(C)c1ccc(OCC(O)CNC(C)c2ccccc2)cc1 (stereo not given)	HCV inh inconclusive
Cc1cc(C)c2nc(NC(=O)c3cc(C)on3)sc2c1	HCMV antiviral inconclusive
S=C(S)N1CCCC1	HCV inh inconclusive, AmpC detergent inconclusive | HCV inh confirm 25µM | HCV host tox 28µM
C=CCn1cccc(C(=O)Nc2ccc(SC)cc2)c1=O	HCV inh inconclusive (no result: HCMV antiviral)
N#Cc1[nH]nc2nc[nH]c(=O)c12	none (no result: FMDV inh, HCV inh, AmpC detergent, AmpC inh no detg)
CCOC(=O)[C@@H]1[C@H]2COc3ccc(Br)cc3[C@H]2N2C(=O)N(c3ccc(Br)cc3)C(=O)[C@]12C	HCV inh 31.6µM (no result: HCMV antiviral)
CCS(=O)(=O)N1CCc2cc(C(=O)Nc3cccc(C)c3C)ccc21	none (no result: HCV inh, AmpC inh no detg)
CCN(CC)CCCNC(=O)c1cc(-c2ccc(Cl)cc2)on1	HCV inh 8.9µM | HCV inh confirm 22µM | HCV host tox inactive
CC(C)NC(=O)CC1Nc2c3ccccc3nc(=S)n2C1=O (stereo not given)	none
FC(F)(F)c1nc(-c2cccs2)ncc1-c1nnnn1-c1ccc(Cl)cc1	FMDV inh 11µM, HCV inh 5µM, AmpC detergent inconclusive, HCMV antiviral -61 | HCV inh confirm 6.3µM | HCV host tox inactive
Cc1cccc(N2CC(C)Cn3c2nc2c3c(=O)[nH]c(=O)n2C)c1 (stereo not given)	none
CCCc1cc(N2CCN(c3ccc(OC)cc3)CC2)n2cnnc2n1	FMDV inh inconclusive, HCMV antiviral -78 (no result: HCV inh, AmpC inh no detg)
